Test results: the supplement of paper PMC6555819

The sequences below were run on PXR:RXRa (NR concentration 270 nM, RXRa partner concentration 90 nM) (assay: PBM binding z-score (relative to random genomic background probes); higher = stronger binding; sequences stand for … in GC…GCGATTGACAGCGTAGAATGAAGG).
How it was run: (§1)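 Binding z-scores take random background probes as their reference. They come from custom Agilent 4×180K protein-binding microarrays incubated 1 h with ligand-free nuclear receptor dimers, with antibodies against each partner (one per run) detecting binding. Scanned fluorescence was regression-normalized.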
Work on TCAGAGAGGTGAAGGTAACTCAGGTACGCAGTCG yielded a PBM binding z-score of 0.893.
For GGTAGTTGGTCAGTAAAAGGTCACACACCGGTCG, the PBM binding z-score was 4.95.
In the case of GTACCAAGGTGAATAGTTCGTTGATGAGTAGGCG, the PBM binding z-score is reported as 0.39.
Work on TCTATTAGTTGAATAGGGCAACCGAAACAGCGGA yielded a PBM binding z-score of 0.411.
CAAACTAGGTCACAGAGCTCAAAGTCCGTGCGTA gave a PBM binding z-score of 1.81.
Work on ATCTCTTGGTAACAAGTTCAGTGAAAGAGAGGAC yielded a PBM binding z-score of 1.67.
With TCAGACAGGTCAAGGTAACTCAGGTACGCAGTCG the PBM binding z-score was 2.46.
With TCGAGTAGGTTAGTCGGGGCGTTCAGCCAACATA the PBM binding z-score was -0.237.
For TCTGCTAGGTCAGTTGGTCAGCTCACGAGCTGCC, the PBM binding z-score was 0.341.
Work on AGAACGAGGGCACGCTGAGTTGATTGCAGAGTAG yielded a PBM binding z-score of 1.56.
For AGAACGAGGGCACGCTGAGTAGATAGCAGAGTAG, the PBM binding z-score was 0.201.
Work on ATATGTAGGTTACATCCGGGTCATTCCGGCTATG yielded a PBM binding z-score of 3.36.
In the case of AGAACGCGGGCACGCTGAGTTGATAGCAGAGTAG, the PBM binding z-score is reported as -0.502.
Work on TCTTGTAGATCAATAGAGGCTAAGAAAGTGCGCT yielded a PBM binding z-score of 0.573.
For CCTAGCAGGCCAATCTGGGTCACTGAAGGCTTGA, the PBM binding z-score was 0.783.
For CCTTACGGGTCACGAGGTTACAGCACGACGAGCG, the PBM binding z-score was 5.
Work on TCTTGTAGATCAGCAGGTGAAGAAAGCTGGCCAA yielded a PBM binding z-score of -0.182.
Sequence ACTATTAGCTGACTTAGGGCAACCGATACGACGC has a PBM binding z-score of -0.173.
AGAACGAGGGCAATGAGTTGATCGCACGGGTGGC gave a PBM binding z-score of 1.75.
TTACCAAGGTGAAGGTCGTCGATCCCTCTGTAGA gave a PBM binding z-score of 1.24.
With CTCGAAAGGTCGGTTGAGGTGAATATACGGATAA the PBM binding z-score was 3.62.
Work on CGTCCAAGGTCAAGGCTAGGTCAGTGAAAGCATT yielded a PBM binding z-score of 5.03.
In the case of ACTAGCAGGCAAAGGGTCACTCAAGATTAGTCCG, the PBM binding z-score is reported as 3.4.
TCTTGTAGAACAAAGGTTAAGAAAGCCGAAGCCT showed a PBM binding z-score of 1.31.
TAACCTAGGTCATGGGCCAGTATACCACGCGAAC showed a PBM binding z-score of 2.19.
Work on CTACCAAGGTGAACAAGGTCGTTGCTTACTATTC yielded a PBM binding z-score of 3.08.
In the case of TGTGCTAGGTCAGTTGGTCAGCTAACGAGCTGCC, the PBM binding z-score is reported as 0.0475.
Sequence TCTGGTTGGTCACGGAGGTCACACACGACGGGTA has a PBM binding z-score of 4.9.
Work on AGTCAAAGTTCATCTAGGTGACGTAAGATATGCT yielded a PBM binding z-score of 4.98.
GCTCTTAGTTGAAAGGGCAACCGAATGATTCTCG showed a PBM binding z-score of 0.654.
Work on CGTCCAAGGTCAGGGTCAGTGAAAGAGACTCGAA yielded a PBM binding z-score of 3.7.
For TCATATAGCTAAAGGTGAAAGTCGAACGATATGA, the PBM binding z-score was 0.662.
With AGAATGAGGTTACCAAAGATCAGGTAAACGCTTG the PBM binding z-score was 1.64.
With GCTGCTAGGTCAACTGATGGTTAGCTAAAGCTCG the PBM binding z-score was 1.55.
TCGAGTAGGTTACTCGGGGCATTCAGCCAACATA gave a PBM binding z-score of 0.641.
For AGAAGGAGGGCACGCTGAGTTGATAGCAGAGTAG, the PBM binding z-score was 1.16.
Sequence GCATATAGGTAATACATGGTGAAAGTCCGATTGT has a PBM binding z-score of 0.00943.
Sequence GCTATTAGTTGAAAAGGCAACCGAATGATTCTCG has a PBM binding z-score of -0.0791.
CAAACTAGGTCAAGGTCAACGTCGGTTTGTGCCA gave a PBM binding z-score of 5.27.
GCTTGTAAATCAAGGTTAAGAAAGACTAAGCTAA gave a PBM binding z-score of 0.564.

The sequences below were run on PXR homodimer (NR concentration 270 nM) in the same assay as above.
How it was run: as §1
For TCAGAGAGGTGAAGGTAACTCAGGTACGCAGTCG, the PBM binding z-score was -0.409.
Work on GGTAGTTGGTCAGTAAAAGGTCACACACCGGTCG yielded a PBM binding z-score of 1.37.
GTACCAAGGTGAATAGTTCGTTGATGAGTAGGCG showed a PBM binding z-score of 0.918.
Work on TCTATTAGTTGAATAGGGCAACCGAAACAGCGGA yielded a PBM binding z-score of 0.0472.
CAAACTAGGTCACAGAGCTCAAAGTCCGTGCGTA gave a PBM binding z-score of -0.0569.
Sequence ATCTCTTGGTAACAAGTTCAGTGAAAGAGAGGAC has a PBM binding z-score of 1.14.
For TCAGACAGGTCAAGGTAACTCAGGTACGCAGTCG, the PBM binding z-score was 0.321.
TCGAGTAGGTTAGTCGGGGCGTTCAGCCAACATA was tested, and the PBM binding z-score was -0.771.
TCTGCTAGGTCAGTTGGTCAGCTCACGAGCTGCC showed a PBM binding z-score of -1.06.
With AGAACGAGGGCACGCTGAGTTGATTGCAGAGTAG the PBM binding z-score was -0.0942.
In the case of AGAACGAGGGCACGCTGAGTAGATAGCAGAGTAG, the PBM binding z-score is reported as -0.149.
With ATATGTAGGTTACATCCGGGTCATTCCGGCTATG the PBM binding z-score was 1.56.
In the case of AGAACGCGGGCACGCTGAGTTGATAGCAGAGTAG, the PBM binding z-score is reported as -0.289.
With TCTTGTAGATCAATAGAGGCTAAGAAAGTGCGCT the PBM binding z-score was 0.17.
In the case of CCTAGCAGGCCAATCTGGGTCACTGAAGGCTTGA, the PBM binding z-score is reported as -0.752.
CCTTACGGGTCACGAGGTTACAGCACGACGAGCG showed a PBM binding z-score of 0.46.
Work on TCTTGTAGATCAGCAGGTGAAGAAAGCTGGCCAA yielded a PBM binding z-score of -0.577.
Work on ACTATTAGCTGACTTAGGGCAACCGATACGACGC yielded a PBM binding z-score of -0.168.
AGAACGAGGGCAATGAGTTGATCGCACGGGTGGC was tested, and the PBM binding z-score was 5.1.
TTACCAAGGTGAAGGTCGTCGATCCCTCTGTAGA was tested, and the PBM binding z-score was -0.288.
For CTCGAAAGGTCGGTTGAGGTGAATATACGGATAA, the PBM binding z-score was 0.148.
For CGTCCAAGGTCAAGGCTAGGTCAGTGAAAGCATT, the PBM binding z-score was 1.42.
With ACTAGCAGGCAAAGGGTCACTCAAGATTAGTCCG the PBM binding z-score was 0.241.
For TCTTGTAGAACAAAGGTTAAGAAAGCCGAAGCCT, the PBM binding z-score was -0.451.
TAACCTAGGTCATGGGCCAGTATACCACGCGAAC showed a PBM binding z-score of 0.195.
In the case of CTACCAAGGTGAACAAGGTCGTTGCTTACTATTC, the PBM binding z-score is reported as 1.88.
Work on TGTGCTAGGTCAGTTGGTCAGCTAACGAGCTGCC yielded a PBM binding z-score of -0.625.
TCTGGTTGGTCACGGAGGTCACACACGACGGGTA gave a PBM binding z-score of 2.06.
Work on AGTCAAAGTTCATCTAGGTGACGTAAGATATGCT yielded a PBM binding z-score of 6.85.
For GCTCTTAGTTGAAAGGGCAACCGAATGATTCTCG, the PBM binding z-score was -0.0314.
For CGTCCAAGGTCAGGGTCAGTGAAAGAGACTCGAA, the PBM binding z-score was 0.71.
Sequence TCATATAGCTAAAGGTGAAAGTCGAACGATATGA has a PBM binding z-score of 0.459.
With AGAATGAGGTTACCAAAGATCAGGTAAACGCTTG the PBM binding z-score was -0.0452.
In the case of GCTGCTAGGTCAACTGATGGTTAGCTAAAGCTCG, the PBM binding z-score is reported as -0.971.
TCGAGTAGGTTACTCGGGGCATTCAGCCAACATA gave a PBM binding z-score of -0.427.
AGAAGGAGGGCACGCTGAGTTGATAGCAGAGTAG showed a PBM binding z-score of 0.294.
Work on GCATATAGGTAATACATGGTGAAAGTCCGATTGT yielded a PBM binding z-score of 0.145.
Sequence GCTATTAGTTGAAAAGGCAACCGAATGATTCTCG has a PBM binding z-score of 0.363.
CAAACTAGGTCAAGGTCAACGTCGGTTTGTGCCA gave a PBM binding z-score of 1.97.
GCTTGTAAATCAAGGTTAAGAAAGACTAAGCTAA was tested, and the PBM binding z-score was -0.123.
